Bioassay records: PubChem BioAssay, National Center for Advancing Translational Sciences (NCATS)
Only some compounds are listed: those with a hit (about 21% of all), similar ones and a draw of the others.
Cycloheximide cs = counter-screen hit for Shiga toxin inhibitors, cycloheximide | max response, % | 12% of 300,000 active | AID 2314 | cell reporter, cycloheximide protein synthesis inhibition counterscreen; in the data active = max response mostly above about 13%, no sharp cut-off; inactive = mostly below about 14%; note: read at 38.3 µM for the half of the compounds with a filed dose
NS1 function inh = blocks influenza NS1 protein function; Potency, µM (titrated, usually from 46.1 µM); 0.4% of 270,000 active; calls by dose curve; note: actives are rising curves; nearly all actives have a fitted effect of over 50% in size
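A cell-based growth assay was used: compounds that relieve NS1-induced slow growth of budding yeast raise OD600. Assay medium was yeast nitrogen base with ammonium sulphate and -URA supplement, pH 6.0, with 2% galactose.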
Pf growth 48h = inhibits P. falciparum growth in the first generation, 48 h; P. falciparum luciferase growth in erythrocytes, 48 h; Potency, µM (highest dose often 28.7 µM), actives largely listed as inhibitors; 5.9% of 310,000 active; AID 504832
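Here the parasites carry a stable luciferase gene and grow inside erythrocytes in Albumax-based RPMI medium with compound for one erythrocytic cycle. Activity is scored as loss of luminescent signal.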
Pf growth 96h = inhibits malaria parasite growth, 96 h; P. falciparum luciferase reporter growth, 96 h; 6.9% of 320,000 active; Potency, µM (series often up to 28.7 µM), usual class: inhibitors; AID 504834
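Cell-based qHTS: luciferase-tagged P. falciparum in erythrocytes (2% hematocrit, 0.05% parasitemia final) incubated with compounds for 96 hours, 37 C, 5% CO2; luciferase detection reagent then added and luminescence measured.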
Shiga toxin inh = Shiga toxin inhibition | Vero cells, Shiga toxin protein synthesis inhibition reporter | inhibition, % at 38.7 µM | 9.2% of 290,000 active; in the data active = inhibition mostly above about 28%, no sharp cut-off; inactive = mostly below about 43%
Hits are given with their value; . = inactive; ? = inconclusive; / = no result given. Unless noted, calls come from the whole dose curve; as a rule, active = well fitted inhibition curve with a large enough effect; inconclusive = small, poorly fitted or top-dose-only effect, or another doubt; inactive = no such curve, though single readings can be large or run the other way.

SMILES	Cycloheximide cs	NS1 function inh	Pf growth 48h	Pf growth 96h	Shiga toxin inh
O=C(Nc1nn[nH]n1)c1cccc(Oc2ccccc2)c1	.	.	.	.	.
CCN(CCCCO)c1nc(C)nc2c1c(C)c(C)n2-c1c(C)cc(C)cc1C	.	/	/	/	.
CC(C)CC1CCCCC1OC(=O)C[N+]1(C)CCCCC1 (centres undefined)	.	/	?	.	.
CCCCOc1ccc(CCN)cc1Cl	34	.	.	.	.
Cc1ccccc1C(=O)N1CCCC(N2CCN(Cc3ccc4c(c3)OCO4)CC2)C1 (centres undefined)	.	.	.	.	.
CC1CN(c2nc(-c3ccc(Br)cc3)nnc2-c2ccccc2)CC(C)N1 (centres undefined)	.	.	?	8.28µM	.
COc1cc(/C=N/NC(=O)c2ccc3c(c2)OCCO3)c(Br)c(Br)c1O	31.9	.	.	.	.
O=C(NCc1cccc(Cl)c1)c1ccc2c(c1)OCO2	21	.	.	/	.
O=C(NNC(=S)Nc1ccc(Cl)cc1)c1cccs1	38	.	.	.	100
COc1ccc(C(=O)Nc2cc3c(oc2=O)CCCC3=O)cc1	25	.	.	.	.
NC(N)=N[C@H](CC(=O)O)c1ccccc1	/	.	/	/	/
Cc1cc(C(=O)COc2ccccc2C(N)=O)c(C)n1C1CC1	40	.	.	.	.
Cc1cccc(NC(=O)c2cc(NC(=O)C3CCCCC3C(=O)O)ccc2Cl)n1 (centres undefined)	.	.	.	.	.
CNC[C@H](CC1CCCCC1)NC[C@H](Cc1ccccc1)NCCC12CC3CC(CC(C3)C1)C2	.	.	?	2.08µM	.
Cc1cccc2c3c(ccc12)C1=C(C(=O)C3=O)[C@@H](C)CO1	.	/	/	/	.
CCN(CC)C(=O)CSc1nnc(-c2cc(OC)cc(OC)c2)o1	.	.	.	/	.
CC1CN(C(=O)Cn2cc(SCC(=O)N3CCOCC3)c3ccccc32)CC(C)O1 (centres undefined)	.	.	.	?	.
O=C(/C=C/c1ccccc1)NC(=S)N1CCSCC1	.	.	.	.	.
O=C(Nc1ccccn1)c1ccc(S(=O)(=O)N2CCCCCC2)cc1	/	/	.	.	/
CCN(CC)c1ccc2cc(/C(N)=N/NC(=O)c3cccs3)c(=O)oc2c1	.	?	.	.	.
CNC(=S)N(CCCO)Cc1cc2cc3c(cc2[nH]c1=O)OCO3	.	.	.	.	.
COc1ccc(CCNC(=O)c2nnn(CC(=O)Nc3ccc(C)cc3C)c2N)cc1OC	.	.	.	?	.
Clc1ccc(-c2nnc(CNC3CC3)o2)cc1	21	.	.	.	.
COc1ccc(NC(=O)Nc2cc(C(C)(C)C)on2)cc1OC	.	.	.	.	.
c1nc(N2CCOCC2)c2sc3nc(N4CCOCC4)c4c(c3c2n1)CCCC4	/	.	/	/	/
SMILES	Cycloheximide cs	NS1 function inh	Pf growth 48h	Pf growth 96h	Shiga toxin inh
COc1ccccc1N(CC(=O)Nc1ccc2c(c1)OCCO2)S(=O)(=O)c1ccc(C)cc1	32	.	?	.	47
CCOC(=O)c1sc(NC(=O)c2ccc(OC(C)=O)cc2)nc1C	21	.	.	?	56
Cc1nc(Cl)cc(N/N=C/c2ccc(O)cc2)n1	19	.	.	.	49
Cc1cccc(C)c1OCc1cc(C(=O)N2CCNC(=O)C2)no1	24	.	.	?	.
Clc1ccc2nc(CSc3ncn[nH]3)cn2c1	15.5	.	.	.	.
FC(F)(F)c1ccc(C2NCCc3sccc32)cc1 (centres undefined)	45	.	.	.	.
O=C(CN1C(=O)C2C3C=CC(C4CC34)C2C1=O)Oc1ccccc1 (centres undefined)	.	.	.	.	.
CCOC(=O)c1sc(=NC(=O)c2ccc(S(=O)(=O)N(C)c3ccccc3)cc2)n(C)c1C	.	/	.	?	.
COc1ccc(OC)c(NC(=O)CSc2nncc3ccc(OC)c(OC)c23)c1	.	?	?	9.3µM	.
O=C(N/N=C/c1cc([N+](=O)[O-])ccc1O)C1CC1	.	.	?	.	.
Cc1ccc(NC(=O)COC(=O)Cc2ccsc2)c(C)c1	.	.	.	.	.
CCOc1ncccc1C(=O)N1CCN(c2ccc(C(F)(F)F)cn2)CC1	.	/	.	.	.
N/C(Cc1ccc([N+](=O)[O-])cc1)=N\OC(=O)c1ccco1	35	.	.	.	35
Fc1cccc(F)c1/C=N/N1CCOCC1	.	/	.	.	.
COc1ccc(OC)c(NC(=O)c2cn(C)c(=O)c3cc(OC)c(OC)cc23)c1	.	.	?	.	.
CC(Oc1ccccc1)C(=O)N1CCN=C1SCc1ccccc1 (centres undefined)	.	/	.	.	.
c1ccc(C2=Nn3c(Cn4nnc5ccccc54)nnc3SC2)cc1	.	.	.	.	.
COCCn1c(C)cc(C(=O)CN2C(=O)NC3(CCCCCCC3)C2=O)c1C	52.1	.	.	/	92.9
O=C(CSc1nnc(-c2ccccc2O)o1)N1CCOCC1	26	.	.	.	86
Cc1ccccc1NC(=O)CSc1cn[nH]n1	.	.	.	.	.
O=C1C=C(c2cccc3c2sc2ccccc23)C[C@@H](c2ccc(F)cc2)C1	/	/	?	.	/
COc1ccc(C(=O)/C=C/c2ccc3c(c2)OCCO3)cc1	30.9	.	.	.	92.2
CC(=O)Nc1ccc(C2=NN(Cc3nnc(-c4ccccc4)o3)C(=O)SC2)cc1	.	?	?	?	16.4
CCC(=O)NC(c1cccs1)c1cc(Cl)c2cccnc2c1O (centres undefined)	.	.	.	.	.
CSC1=N/C(=C\c2ccc(Cl)cc2)C(=O)N1N(C)C	.	.	.	?	.
SMILES	Cycloheximide cs	NS1 function inh	Pf growth 48h	Pf growth 96h	Shiga toxin inh
CCCCn1c(-c2ccncc2)nc2c1c(=O)[nH]c(=O)n2CC(C)C	.	.	?	?	.
COc1ccccc1C(=O)Nc1ccc2[nH]ncc2c1	16.0	.	.	7.38µM	.
COc1ccc(C(=O)c2c(N)sc3c2CCN(C(=O)OC(C)(C)C)C3)cc1	.	.	13µM	?	.
CCCCn1c(=N)n(CC(O)c2ccccc2)c2ccccc21 (centres undefined)	.	.	2.08µM	13.1µM	.
CCCCOC1(c2ccccc2)NC(=S)NN=C1c1ccccc1 (centres undefined)	.	.	/	.	.
Cc1ccc(C(=O)N(CC(=O)NC2CCCC2)c2cccc(F)c2)s1	.	.	.	.	.
CC1=NN(c2nc(-c3ccccc3)cs2)C(=O)C1N=Nc1ccccc1 (centres undefined)	43	/	.	.	53
CCc1cccc(NS(=O)(=O)c2c(C)nc3scc(C)n3c2=O)c1	.	.	?	?	.
Cc1ccc(C(=O)OC(C(=O)Nc2ccc(Cl)cc2C(F)(F)F)c2ccccc2)cc1 (centres undefined)	.	.	?	.	.
COC(c1ccccc1)c1nnc(CCC(=O)N(C)C(C2CC2)C2CC2)o1 (centres undefined)	50.2	.	.	.	83.8
CCCCn1c(-c2cccnc2)n[nH]c1=S	.	.	.	2.62µM	.
Cc1oc2c(CN3CCCCC3)c(O)ccc2c(=O)c1-c1ccc(Cl)cc1	.	.	1.7µM	?	.
CCOc1ncccc1C(=O)Nc1ccc2c(c1)OCCCO2	/	/	.	.	/
